{
  "source": "paper PMC7862700",
  "about": "“An all-to-all approach to the identification of sequence-specific readers for epigenetic DNA modifications on cytosine”",
  "assay_in_all_cases": "DAPPL (digital affinity profiling via proximity ligation, sequencing); 10 mM Tris-HCl pH 7.5, 50 mM NaCl, 1 mM DTT, 4% glycerol, room temperature, 30 min; GST-TFs on glutathione beads, 16-mer random dsDNA library, 0.1% formaldehyde crosslink after washing; high values mean tight binding",
  "key": {"FLI1": {"molecular_target": "T1, FLI1 (Homo sapiens, UniProt Q01543 1-452)", "T1 sequence": "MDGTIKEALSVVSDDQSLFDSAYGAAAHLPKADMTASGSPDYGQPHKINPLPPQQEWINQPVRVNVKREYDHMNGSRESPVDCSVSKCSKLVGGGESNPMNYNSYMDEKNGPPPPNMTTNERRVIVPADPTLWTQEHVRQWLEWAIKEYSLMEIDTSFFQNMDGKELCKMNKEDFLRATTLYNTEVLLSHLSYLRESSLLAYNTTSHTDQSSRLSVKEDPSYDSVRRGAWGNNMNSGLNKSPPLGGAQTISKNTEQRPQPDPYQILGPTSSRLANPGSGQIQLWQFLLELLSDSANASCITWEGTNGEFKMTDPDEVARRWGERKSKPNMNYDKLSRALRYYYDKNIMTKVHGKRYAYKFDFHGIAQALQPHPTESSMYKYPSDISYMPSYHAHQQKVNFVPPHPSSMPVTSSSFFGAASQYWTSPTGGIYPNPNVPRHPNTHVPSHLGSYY", "conditions": "protein: recombinant; tags: N-terminal GST; dsDNA, one strand shown", "method_in_brief": "(§1)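 Human transcription factors were made in yeast as GST fusions, captured on glutathione beads and barcoded with DNA. With a tag-only sample included, the pool was incubated with 200 nmole of a random double-stranded 16-mer DNA library in Tris/NaCl/DTT/glycerol buffer at room temperature for 30 min, then crosslinked with 0.1% formaldehyde after washing, ligated by proximity, amplified and sequenced. For binding signal, each hexamer's read frequency for a factor is divided by its frequency for the tag-only sample.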"}, "GABPA": {"molecular_target": "T2, GABPA (Homo sapiens, UniProt Q06546 1-454)", "T2 sequence": "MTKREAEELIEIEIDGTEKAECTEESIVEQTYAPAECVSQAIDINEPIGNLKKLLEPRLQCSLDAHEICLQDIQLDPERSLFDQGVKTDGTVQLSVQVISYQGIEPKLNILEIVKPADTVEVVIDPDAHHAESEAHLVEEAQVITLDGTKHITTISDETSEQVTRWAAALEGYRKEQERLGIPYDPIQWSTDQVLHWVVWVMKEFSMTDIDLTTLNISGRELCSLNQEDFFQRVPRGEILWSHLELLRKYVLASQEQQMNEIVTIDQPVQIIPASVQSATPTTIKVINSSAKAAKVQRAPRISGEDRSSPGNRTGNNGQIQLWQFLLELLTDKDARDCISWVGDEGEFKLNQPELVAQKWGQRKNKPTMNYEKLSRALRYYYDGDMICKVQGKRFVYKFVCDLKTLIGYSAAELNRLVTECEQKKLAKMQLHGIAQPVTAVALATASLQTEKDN", "conditions": "protein: recombinant; tags: N-terminal GST; dsDNA, one strand shown", "method_in_brief": "as §1"}, "ERG": {"molecular_target": "T3, ERG (Homo sapiens, UniProt P11308 1-479)", "T3 sequence": "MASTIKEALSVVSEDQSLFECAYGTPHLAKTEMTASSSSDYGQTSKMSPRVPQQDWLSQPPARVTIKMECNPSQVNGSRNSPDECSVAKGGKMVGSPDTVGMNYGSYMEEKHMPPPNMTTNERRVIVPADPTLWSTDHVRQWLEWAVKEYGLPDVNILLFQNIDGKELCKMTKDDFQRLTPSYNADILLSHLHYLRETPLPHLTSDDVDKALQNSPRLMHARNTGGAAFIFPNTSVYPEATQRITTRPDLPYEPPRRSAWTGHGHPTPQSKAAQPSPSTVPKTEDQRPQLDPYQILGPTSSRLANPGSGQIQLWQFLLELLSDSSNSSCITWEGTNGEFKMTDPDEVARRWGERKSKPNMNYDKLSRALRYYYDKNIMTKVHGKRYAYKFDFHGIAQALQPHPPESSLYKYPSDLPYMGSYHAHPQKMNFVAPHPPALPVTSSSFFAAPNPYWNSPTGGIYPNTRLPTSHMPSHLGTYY", "conditions": "protein: recombinant; tags: N-terminal GST; dsDNA, one strand shown", "method_in_brief": "as §1"}, "ELF1": {"molecular_target": "ELF1 (Homo sapiens, UniProt P32519 1-619)", "sequence (P32519 whole entry)": "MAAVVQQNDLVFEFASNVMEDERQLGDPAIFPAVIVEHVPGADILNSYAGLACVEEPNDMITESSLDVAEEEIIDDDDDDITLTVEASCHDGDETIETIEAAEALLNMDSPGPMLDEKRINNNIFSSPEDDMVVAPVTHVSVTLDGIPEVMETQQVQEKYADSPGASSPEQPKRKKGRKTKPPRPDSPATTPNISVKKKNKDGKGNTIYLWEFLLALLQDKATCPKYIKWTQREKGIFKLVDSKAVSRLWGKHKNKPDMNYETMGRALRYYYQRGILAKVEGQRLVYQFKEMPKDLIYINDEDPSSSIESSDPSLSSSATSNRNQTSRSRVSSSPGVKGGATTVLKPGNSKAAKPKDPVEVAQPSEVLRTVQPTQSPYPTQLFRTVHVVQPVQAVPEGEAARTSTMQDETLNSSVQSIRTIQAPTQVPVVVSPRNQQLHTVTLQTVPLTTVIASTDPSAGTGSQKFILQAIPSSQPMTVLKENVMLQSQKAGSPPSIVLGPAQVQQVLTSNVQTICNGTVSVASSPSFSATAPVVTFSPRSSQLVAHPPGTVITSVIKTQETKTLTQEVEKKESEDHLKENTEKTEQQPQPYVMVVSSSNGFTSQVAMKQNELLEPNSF", "conditions": "protein: recombinant; tags: N-terminal GST; dsDNA, one strand shown", "method_in_brief": "as §1"}, "EHF": {"molecular_target": "T4, EHF (Homo sapiens, UniProt Q9NZC4 1-300)", "T4 sequence": "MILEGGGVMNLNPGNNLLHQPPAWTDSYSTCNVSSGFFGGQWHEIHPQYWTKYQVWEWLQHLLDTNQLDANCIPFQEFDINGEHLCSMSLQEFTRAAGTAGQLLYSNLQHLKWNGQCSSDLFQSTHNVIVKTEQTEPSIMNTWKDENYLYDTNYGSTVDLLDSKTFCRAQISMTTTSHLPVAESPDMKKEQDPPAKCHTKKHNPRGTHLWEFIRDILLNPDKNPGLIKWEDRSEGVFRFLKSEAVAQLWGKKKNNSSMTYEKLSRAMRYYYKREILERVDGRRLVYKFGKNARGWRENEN", "conditions": "protein: recombinant; tags: N-terminal GST; dsDNA, one strand shown", "method_in_brief": "as §1"}, "SPI1": {"molecular_target": "SPI1 (Homo sapiens, UniProt P17947 1-270)", "conditions": "protein: recombinant; tags: N-terminal GST; dsDNA, one strand shown", "method_in_brief": "as §1"}, "SPIB": {"molecular_target": "SPIB (Homo sapiens, UniProt Q01892 1-262)", "sequence (Q01892 whole entry)": "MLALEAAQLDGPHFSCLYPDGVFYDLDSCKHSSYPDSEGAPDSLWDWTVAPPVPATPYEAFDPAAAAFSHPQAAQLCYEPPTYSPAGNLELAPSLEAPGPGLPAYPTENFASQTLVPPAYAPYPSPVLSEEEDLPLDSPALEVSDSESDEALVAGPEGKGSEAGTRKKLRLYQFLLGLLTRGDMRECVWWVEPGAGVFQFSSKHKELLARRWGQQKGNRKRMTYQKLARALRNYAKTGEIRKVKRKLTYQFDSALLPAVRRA", "conditions": "protein: recombinant; tags: N-terminal GST; dsDNA, one strand shown", "method_in_brief": "as §1"}, "FEV": {"molecular_target": "T5, FEV (Homo sapiens, UniProt Q99581 1-238)", "T5 sequence": "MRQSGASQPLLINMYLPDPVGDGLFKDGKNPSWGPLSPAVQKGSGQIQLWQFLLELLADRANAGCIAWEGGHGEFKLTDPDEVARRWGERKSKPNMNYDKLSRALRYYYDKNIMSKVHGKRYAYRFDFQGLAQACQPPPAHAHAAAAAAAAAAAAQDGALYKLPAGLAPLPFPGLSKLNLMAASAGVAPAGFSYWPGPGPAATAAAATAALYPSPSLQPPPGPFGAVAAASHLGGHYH", "conditions": "protein: recombinant; tags: N-terminal GST; dsDNA, one strand shown", "method_in_brief": "as §1"}, "ETV5": {"molecular_target": "ETV5 (Homo sapiens, UniProt P41161 1-510)", "sequence (P41161 whole entry)": "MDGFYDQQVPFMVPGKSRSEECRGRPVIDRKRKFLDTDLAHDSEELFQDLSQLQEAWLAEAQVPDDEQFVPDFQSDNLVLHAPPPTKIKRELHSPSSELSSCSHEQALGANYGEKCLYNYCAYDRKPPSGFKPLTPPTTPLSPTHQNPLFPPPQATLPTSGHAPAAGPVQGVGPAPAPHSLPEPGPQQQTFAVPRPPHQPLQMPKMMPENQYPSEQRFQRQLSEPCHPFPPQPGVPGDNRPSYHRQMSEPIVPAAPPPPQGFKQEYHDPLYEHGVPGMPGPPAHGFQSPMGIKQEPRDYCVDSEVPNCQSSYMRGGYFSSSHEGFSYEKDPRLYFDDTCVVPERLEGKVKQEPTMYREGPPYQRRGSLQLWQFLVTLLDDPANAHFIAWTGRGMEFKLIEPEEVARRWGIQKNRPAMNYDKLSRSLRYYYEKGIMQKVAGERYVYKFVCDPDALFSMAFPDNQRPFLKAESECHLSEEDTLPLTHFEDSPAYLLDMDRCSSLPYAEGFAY", "conditions": "protein: recombinant; tags: N-terminal GST; dsDNA, one strand shown", "method_in_brief": "as §1"}, "HSF1": {"molecular_target": "HSF1 (Homo sapiens, UniProt Q00613 1-529)", "sequence (Q00613 whole entry)": "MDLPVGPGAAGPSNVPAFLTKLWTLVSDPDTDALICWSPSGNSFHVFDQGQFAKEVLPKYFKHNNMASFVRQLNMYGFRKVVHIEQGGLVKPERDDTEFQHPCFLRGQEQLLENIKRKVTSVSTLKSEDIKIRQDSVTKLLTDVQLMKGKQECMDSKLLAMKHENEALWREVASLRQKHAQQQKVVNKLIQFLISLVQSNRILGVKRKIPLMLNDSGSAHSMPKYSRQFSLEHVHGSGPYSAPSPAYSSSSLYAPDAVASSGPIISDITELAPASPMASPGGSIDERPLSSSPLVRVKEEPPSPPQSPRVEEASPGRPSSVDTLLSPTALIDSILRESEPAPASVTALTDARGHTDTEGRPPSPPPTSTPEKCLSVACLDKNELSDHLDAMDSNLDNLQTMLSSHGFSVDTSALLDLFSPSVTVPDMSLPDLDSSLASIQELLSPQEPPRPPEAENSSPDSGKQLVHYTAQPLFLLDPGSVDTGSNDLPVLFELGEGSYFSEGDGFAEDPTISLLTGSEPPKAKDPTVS", "conditions": "protein: recombinant; tags: N-terminal GST; chain copies: 3; dsDNA, one strand shown", "method_in_brief": "as §1"}, "SPIC": {"molecular_target": "T6, SPIC (Homo sapiens, UniProt Q8N5J4 1-248)", "T6 sequence": "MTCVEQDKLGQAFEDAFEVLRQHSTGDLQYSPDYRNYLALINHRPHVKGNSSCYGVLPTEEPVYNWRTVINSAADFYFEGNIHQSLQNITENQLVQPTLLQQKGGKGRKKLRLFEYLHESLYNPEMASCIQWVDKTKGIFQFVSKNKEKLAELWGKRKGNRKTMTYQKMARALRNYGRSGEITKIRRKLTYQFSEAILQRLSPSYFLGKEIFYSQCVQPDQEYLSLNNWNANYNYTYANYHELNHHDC", "conditions": "protein: recombinant; tags: N-terminal GST; dsDNA, one strand shown", "method_in_brief": "as §1"}, "ELF4": {"molecular_target": "ELF4 (Homo sapiens, UniProt Q99607 1-663)", "sequence (Q99607 whole entry)": "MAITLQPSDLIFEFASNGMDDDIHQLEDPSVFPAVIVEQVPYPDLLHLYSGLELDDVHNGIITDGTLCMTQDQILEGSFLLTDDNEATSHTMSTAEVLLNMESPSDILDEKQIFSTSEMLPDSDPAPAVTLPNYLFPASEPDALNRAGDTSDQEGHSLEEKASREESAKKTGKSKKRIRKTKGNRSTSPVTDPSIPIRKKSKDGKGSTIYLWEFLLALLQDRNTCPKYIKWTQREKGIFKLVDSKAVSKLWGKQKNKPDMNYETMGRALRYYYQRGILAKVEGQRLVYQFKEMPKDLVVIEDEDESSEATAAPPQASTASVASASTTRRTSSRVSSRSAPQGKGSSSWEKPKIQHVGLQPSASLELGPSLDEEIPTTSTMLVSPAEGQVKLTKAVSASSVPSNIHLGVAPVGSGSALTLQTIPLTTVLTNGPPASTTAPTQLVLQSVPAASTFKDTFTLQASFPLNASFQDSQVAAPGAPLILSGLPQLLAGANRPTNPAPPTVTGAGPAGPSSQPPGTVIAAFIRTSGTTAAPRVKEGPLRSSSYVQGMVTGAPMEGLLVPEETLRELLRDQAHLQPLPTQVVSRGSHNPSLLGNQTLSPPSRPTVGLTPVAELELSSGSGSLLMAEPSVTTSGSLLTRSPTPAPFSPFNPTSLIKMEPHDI", "conditions": "protein: recombinant; tags: N-terminal GST; dsDNA, one strand shown", "method_in_brief": "as §1"}, "ELK4": {"molecular_target": "T7, ELK4 (Homo sapiens, UniProt P28324-2 1-405)", "T7 sequence": "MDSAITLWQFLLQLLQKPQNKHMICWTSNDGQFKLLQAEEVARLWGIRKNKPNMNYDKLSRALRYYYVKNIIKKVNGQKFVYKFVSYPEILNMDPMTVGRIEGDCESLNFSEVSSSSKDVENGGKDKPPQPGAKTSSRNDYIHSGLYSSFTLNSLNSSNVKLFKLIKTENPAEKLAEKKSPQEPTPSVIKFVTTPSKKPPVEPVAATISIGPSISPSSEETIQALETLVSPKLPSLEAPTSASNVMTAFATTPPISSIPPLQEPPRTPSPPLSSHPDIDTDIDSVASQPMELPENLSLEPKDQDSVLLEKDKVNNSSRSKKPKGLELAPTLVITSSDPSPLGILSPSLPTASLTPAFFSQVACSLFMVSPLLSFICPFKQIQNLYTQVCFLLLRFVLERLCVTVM", "conditions": "protein: recombinant; tags: N-terminal GST; dsDNA, one strand shown", "method_in_brief": "as §1"}, "ETV2": {"molecular_target": "T8, ETV2 (Homo sapiens, UniProt O00321 1-342)", "T8 sequence": "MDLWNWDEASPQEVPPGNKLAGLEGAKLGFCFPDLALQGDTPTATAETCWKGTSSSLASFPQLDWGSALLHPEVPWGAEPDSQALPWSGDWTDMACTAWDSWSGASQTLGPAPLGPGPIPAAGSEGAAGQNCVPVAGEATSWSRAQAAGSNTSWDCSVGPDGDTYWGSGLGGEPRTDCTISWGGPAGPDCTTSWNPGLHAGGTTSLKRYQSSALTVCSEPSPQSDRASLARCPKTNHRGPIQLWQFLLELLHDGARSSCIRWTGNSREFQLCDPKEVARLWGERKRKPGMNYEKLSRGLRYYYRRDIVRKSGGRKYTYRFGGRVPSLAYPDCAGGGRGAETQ", "conditions": "protein: recombinant; tags: N-terminal GST; dsDNA, one strand shown", "method_in_brief": "as §1"}, "ELF3": {"molecular_target": "T9, ELF3 (Homo sapiens, UniProt P78545 1-371)", "T9 sequence": "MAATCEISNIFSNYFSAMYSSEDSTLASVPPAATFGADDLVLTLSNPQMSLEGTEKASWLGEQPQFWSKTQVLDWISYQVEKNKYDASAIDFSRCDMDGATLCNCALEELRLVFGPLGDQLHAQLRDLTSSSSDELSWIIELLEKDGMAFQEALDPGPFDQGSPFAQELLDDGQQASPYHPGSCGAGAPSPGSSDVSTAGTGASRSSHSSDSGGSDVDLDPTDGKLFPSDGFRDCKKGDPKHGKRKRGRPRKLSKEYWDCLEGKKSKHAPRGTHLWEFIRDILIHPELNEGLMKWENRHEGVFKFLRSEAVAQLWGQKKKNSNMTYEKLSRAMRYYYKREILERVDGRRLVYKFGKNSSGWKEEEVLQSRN", "conditions": "protein: recombinant; tags: N-terminal GST; dsDNA, one strand shown", "method_in_brief": "as §1"}, "CRX": {"molecular_target": "CRX (Homo sapiens, UniProt O43186 1-299)", "sequence (O43186 whole entry)": "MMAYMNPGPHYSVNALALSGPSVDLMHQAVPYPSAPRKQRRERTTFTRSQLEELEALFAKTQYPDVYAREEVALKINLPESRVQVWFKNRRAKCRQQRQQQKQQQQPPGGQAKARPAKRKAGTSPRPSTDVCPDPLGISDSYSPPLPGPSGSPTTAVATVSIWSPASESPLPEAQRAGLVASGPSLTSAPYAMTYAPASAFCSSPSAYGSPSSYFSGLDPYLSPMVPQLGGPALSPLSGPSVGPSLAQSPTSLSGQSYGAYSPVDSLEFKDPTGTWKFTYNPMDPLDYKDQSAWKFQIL", "conditions": "protein: recombinant; tags: N-terminal GST; dsDNA, one strand shown", "method_in_brief": "as §1"}, "ETV1": {"molecular_target": "ETV1 (Homo sapiens, UniProt P50549 1-477)", "sequence (P50549 whole entry)": "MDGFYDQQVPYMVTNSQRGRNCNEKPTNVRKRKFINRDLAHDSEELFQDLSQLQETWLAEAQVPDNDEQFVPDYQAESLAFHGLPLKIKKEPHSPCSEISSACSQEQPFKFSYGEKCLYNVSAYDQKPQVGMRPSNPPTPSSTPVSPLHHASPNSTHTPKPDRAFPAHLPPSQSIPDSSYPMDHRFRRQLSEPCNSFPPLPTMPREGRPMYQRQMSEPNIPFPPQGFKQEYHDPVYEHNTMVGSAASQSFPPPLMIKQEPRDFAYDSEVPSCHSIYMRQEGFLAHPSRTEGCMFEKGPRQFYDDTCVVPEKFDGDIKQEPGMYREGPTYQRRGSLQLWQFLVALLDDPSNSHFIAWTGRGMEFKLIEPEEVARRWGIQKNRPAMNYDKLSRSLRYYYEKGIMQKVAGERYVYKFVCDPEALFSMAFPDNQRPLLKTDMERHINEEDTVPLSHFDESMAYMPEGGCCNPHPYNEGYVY", "conditions": "protein: recombinant; tags: N-terminal GST; dsDNA, one strand shown", "method_in_brief": "as §1"}},
  "data": [
    {"sequence": "TTTGAG", "values": [
      {"measurement": "binding signal", "setting": "FLI1", "result": "1.13 fold enrichment (6-mer frequency, TF over GST control)"},
      {"measurement": "binding signal", "setting": "GABPA", "result": "1.28 fold enrichment (6-mer frequency, TF over GST control)"},
      {"measurement": "binding signal", "setting": "ERG", "result": "1.05 fold enrichment (6-mer frequency, TF over GST control)"},
      {"measurement": "binding signal", "setting": "ELF1", "result": "1.13 fold enrichment (6-mer frequency, TF over GST control)"},
      {"measurement": "binding signal", "setting": "EHF", "result": "1.09 fold enrichment (6-mer frequency, TF over GST control)"},
      {"measurement": "binding signal", "setting": "SPI1", "result": "1.16 fold enrichment (6-mer frequency, TF over GST control)"},
      {"measurement": "binding signal", "setting": "SPIB", "result": "1.12 fold enrichment (6-mer frequency, TF over GST control)"},
      {"measurement": "binding signal", "setting": "FEV", "result": "1.03 fold enrichment (6-mer frequency, TF over GST control)"},
      {"measurement": "binding signal", "setting": "ETV5", "result": "1.02 fold enrichment (6-mer frequency, TF over GST control)"},
      {"measurement": "binding signal", "setting": "HSF1", "result": "1.1 fold enrichment (6-mer frequency, TF over GST control)"},
      {"measurement": "binding signal", "setting": "SPIC", "result": "1.36 fold enrichment (6-mer frequency, TF over GST control)"},
      {"measurement": "binding signal", "setting": "ELF4", "result": "1.02 fold enrichment (6-mer frequency, TF over GST control)"},
      {"measurement": "binding signal", "setting": "ELK4", "result": "1.23 fold enrichment (6-mer frequency, TF over GST control)"},
      {"measurement": "binding signal", "setting": "ETV2", "result": "1.04 fold enrichment (6-mer frequency, TF over GST control)"},
      {"measurement": "binding signal", "setting": "ELF3", "result": "1.08 fold enrichment (6-mer frequency, TF over GST control)"},
      {"measurement": "binding signal", "setting": "CRX", "result": "1.23 fold enrichment (6-mer frequency, TF over GST control)"},
      {"measurement": "binding signal", "setting": "ETV1", "result": "1.14 fold enrichment (6-mer frequency, TF over GST control)"}
    ]}
  ]
}
